Measured values published in PubChem BioAssay AID624305 (National Center for Advancing Translational Sciences (NCATS), 2012).
Inconclusive results are not listed. A call without a number means that no potency is given here. Values without a mark were called inactive. Activity calls are given as the source filed them. Calls follow the shape of the dose curve; as a rule, active = well fitted activation curve with a large enough effect; inconclusive = small, poorly fitted or top-dose-only effect; inactive = no such curve, though single readings can be large or run the other way.
Potency is read from the fitted curve at half-maximal effect.

Test: qHTS assay for re-activators of p53 using a Luc reporter: Hit Validation; also: nearly all actives have a fitted effect of over 75% in size
Conditions: p53-responsive luciferase reporter cells, luminescence; series mostly up to 46.1 µM
Description: The p53 tumor suppressor plays a key role in suppression of tumorigenesis and in human carcinogenesis. It is frequently found inactivated in human cancers, mainly by point mutation. These point mutations are found in a wide variety of human cancers and a majority of them affect the DNA binding domain of the protein. The point mutations either alter native p53 conformation or abolish DNA contact. Additionally, cancer cells with p53 mutations are more resistant to chemo-radiation therapies.
In order to find activators to reactivate this important protein, a cell-based screen for p53-dependent luciferase-reporter expression was developed. A p53-null H1299 lung cancer cell line was stably co-transfected with a temperature sensitive p53 mutant, p53-A138V, and a p53-responsive BP100-luciferase reporter. This cell model has previously been characterized in a gene chip profiling experiment for p53 activation. By lowering the culture temperature from 37 deg C (mutant p53 conformation) to 32 deg C (w.t. p53 conformation), a 30-60 fold increase in activation of luciferase activity is observed. At assay temperate, 37 deg C, basal reporter expression is very low and after the addition of detection reagent, a luminescent read-out is carried out. This is the hit validation assay, confirming the hits identified from the primary screen.
NIH Chemical Genomics Center [NCGC]
NIH Molecular Libraries Probe Production Centers Network [MLPCN]
Assay Provider (PI): Yi Sung, University of Michigan at Ann Arbor
5ul of 1000 cells per well are dispensed in all wells except column 4, into white solid-bottom TC-treated Kalypsys plates. The cells are kept in Opti-MEM and supplemented with 10% FBS and dispensed using a Multidrop (Thermo). Then using the Kalypsys pin-tool, 23nl of compounds are pinned. The compounds are starting concentration at 10mM, with 1:5 dilution, 4 points, and the control compound nocodazole is pinned in column 1 at 25mM, 1:3 dilution, in duplicate, 25mM nocodazole is pinned in column 2. Please note, all concentrations are working concentrations. 5ul of 1pM purified luciferase enzyme is dispensed using the Kalypsys dispenser in column 4. Plates are incubated for 24 hrs at 37 deg C, 5% CO2, and 95% humidity. Then 4ul of the detection reagent Amplite (ABD Bioquest) is added using the Kalypsys dispenser. Plates are incubated for 10 min at ambient room temperature and are then read on the ViewLux (Perkin Elmer) using a clear filter for a luminescent read-out.
In the case of Nc1ccccc1N=Cc1c(O)n(CCC2=CCCCC2)c(=O)[nH]c1=O, the Potency is reported as “inactive”.
For O=C(N/N=C/c1c(O)n(C2CC2)c(=S)[nH]c1=O)c1ccccc1, the Potency was “inactive”.
In the case of N=C1c2ccccc2CN1CC(=O)c1ccccc1, the Potency is reported as 20.6 µM (active).
For COc1ccc(CN2CCNCC2)cc1, the Potency was “inactive”.
With COC(=O)C1=C(c2ccc(F)cc2OCc2ccccc2)C[C@@H]2CC[C@H]1N2C(=O)NCCOc1ccc(OC)cc1 the Potency was “inactive”.
With COC(=O)C1=C(c2cccc(C#N)c2)C[C@@H]2CC[C@H]1N2C(=O)NC1CC1 the Potency was “inactive”.
Work on O=C(N/N=C/c1c(O)n(Cc2ccccc2)c(=O)[nH]c1=O)c1ccccc1 yielded an activation of -38.5% [at 9.22 µM].
For Cc1cc(N2C(=O)C3CCCN3C2c2sccc2C)no1 (stereo unspecified), the Potency was “inactive”.
With Nc1c(C(=O)NCc2ccco2)c2nc3ccccc3nc2n1Cc1ccc(F)cc1 the Potency was “inactive”.
For COc1ccc(NC(=O)C2C3CCC(O3)C2C(=O)O)c(OC)c1 (stereo unspecified), the Potency was “inactive”.
For O=C(c1cc2c(s1)CCCC2)N1CCC2(CC1)OCCO2, the Potency was “inactive”.
